Results taken from PubChem BioAssay (NCI).
About 83,000 compounds went through this panel and 20% of them were active in at least one assay; those are over-represented in the sample as a whole.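 Note: values are percent growth. 100 is the growth of untreated cells, values between 100 and 0 indicate rising inhibition; between -100 and 0 indicates cell death.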

Key:
Experiment in all cases: NCI-60 one-dose screen, 48 h (100 = growth as untreated, 0 = no growth, -100 = all killed)
Details in all cases: 10 µM unless noted; active = growth percent below 10; inactive = the rest
[1] = system: NCI-H23 lung
[2] = system: NCI-H226 lung
[3] = system: NCI-H322M lung
[4] = system: HOP-62 NSCLC
[5] = system: NCI-H460 lung
[6] = system: HOP-92 NSCLC
[7] = system: NCI-H522 lung
[8] = system: A549/ATCC NSCLC
[9] = system: 786-0 renal
[10] = system: COLO 205 colon
[11] = system: DU-145 prostate
[12] = system: K-562 leukemia
[13] = system: MALME-3M melanoma
[14] = system: MDA-MB-231 breast
[15] = system: RXF 393 renal
[16] = system: SF-268 CNS
[17] = system: SF-295 CNS
[18] = system: SF-539 CNS
[19] = system: UACC-257 melanoma
[20] = system: M14 melanoma

Measured: growth

Cc1c(O)c(=O)ccn1-c1nc2ccccc2s1
inactive: [1] 102% | [2] 92.5% | [3] 88% | [4] 87.3% | [5] 99.3% | [6] 98.4% | [7] 75.4% | [8] 92.5% | [9] 84.6% | [10] 96.4% | [11] 103% | [12] 110% | [13] 96.6% | [14] 93.2% | [15] 87.8% | [16] 90.6% | [17] 105% | [18] 102% | [19] 90% | [20] 84.2%

CN1CCN(S(=O)(=O)O[C@@H]2C(=O)N(c3cc4c5ccccc5ccc4c4ccccc34)[C@H]2c2ccc(F)cn2)CC1
inactive: [1] 90.6% | [2] 91.2% | [3] 87.4% | [4] 86.6% | [5] 98% | [6] 65.3% | [7] 70.3% | [8] 83.4% | [9] 79.8% | [10] 96.7% | [11] 94.4% | [12] 74.7% | [13] 115% | [14] 38.8% | [15] 77.6% | [16] 79.7% | [17] 96.5% | [18] 104% | [19] 88.1%

N#Cc1c(-c2ccc(Cl)cc2)cc(-c2cc3ccccc3o2)nc1SCC(=O)c1ccc(Cl)cc1
inactive: [1] 91.7% | [2] 102% | [3] 104% | [4] 91.4% | [5] 107% | [6] 83.7% | [7] 97.5% | [8] 111% | [9] 97.2% | [10] 106% | [11] 121% | [12] 118% | [13] 90.6% | [14] 95.5% | [15] 116% | [16] 99.3% | [17] 90.1% | [18] 112% | [19] 112% | [20] 96.9%

COc1ccc(OCC(=O)OC(C)C)cc1
inactive: [1] 90.6% | [2] 95.3% | [3] 94% | [4] 101% | [5] 105% | [6] 104% | [7] 97.9% | [8] 102% | [9] 104% | [10] 104% | [11] 101% | [12] 98.7% | [13] 91.1% | [14] 98.1% | [15] 80.5% | [16] 92.5% | [17] 96.6% | [18] 98% | [19] 97.7%
